In all, about 310,000 compounds went through this assay and about 14,000 (4.5%) showed an effect of 50% or more. The effect is printed as a negative number. The sample holds strong results, similar compounds and a random draw of the others, so the mix is not that of the screen.
These molecules were tested against human ether-à-go-go-related gene (hERG) potassium channel (human, UniProt Q12809) (assay: primary screen, population patch clamp on CHO cells stably expressing hERG; higher = less effect of the substance).
human ether-à-go-go-related gene (hERG) potassium channel, sequence (Q12809 whole entry, looked up): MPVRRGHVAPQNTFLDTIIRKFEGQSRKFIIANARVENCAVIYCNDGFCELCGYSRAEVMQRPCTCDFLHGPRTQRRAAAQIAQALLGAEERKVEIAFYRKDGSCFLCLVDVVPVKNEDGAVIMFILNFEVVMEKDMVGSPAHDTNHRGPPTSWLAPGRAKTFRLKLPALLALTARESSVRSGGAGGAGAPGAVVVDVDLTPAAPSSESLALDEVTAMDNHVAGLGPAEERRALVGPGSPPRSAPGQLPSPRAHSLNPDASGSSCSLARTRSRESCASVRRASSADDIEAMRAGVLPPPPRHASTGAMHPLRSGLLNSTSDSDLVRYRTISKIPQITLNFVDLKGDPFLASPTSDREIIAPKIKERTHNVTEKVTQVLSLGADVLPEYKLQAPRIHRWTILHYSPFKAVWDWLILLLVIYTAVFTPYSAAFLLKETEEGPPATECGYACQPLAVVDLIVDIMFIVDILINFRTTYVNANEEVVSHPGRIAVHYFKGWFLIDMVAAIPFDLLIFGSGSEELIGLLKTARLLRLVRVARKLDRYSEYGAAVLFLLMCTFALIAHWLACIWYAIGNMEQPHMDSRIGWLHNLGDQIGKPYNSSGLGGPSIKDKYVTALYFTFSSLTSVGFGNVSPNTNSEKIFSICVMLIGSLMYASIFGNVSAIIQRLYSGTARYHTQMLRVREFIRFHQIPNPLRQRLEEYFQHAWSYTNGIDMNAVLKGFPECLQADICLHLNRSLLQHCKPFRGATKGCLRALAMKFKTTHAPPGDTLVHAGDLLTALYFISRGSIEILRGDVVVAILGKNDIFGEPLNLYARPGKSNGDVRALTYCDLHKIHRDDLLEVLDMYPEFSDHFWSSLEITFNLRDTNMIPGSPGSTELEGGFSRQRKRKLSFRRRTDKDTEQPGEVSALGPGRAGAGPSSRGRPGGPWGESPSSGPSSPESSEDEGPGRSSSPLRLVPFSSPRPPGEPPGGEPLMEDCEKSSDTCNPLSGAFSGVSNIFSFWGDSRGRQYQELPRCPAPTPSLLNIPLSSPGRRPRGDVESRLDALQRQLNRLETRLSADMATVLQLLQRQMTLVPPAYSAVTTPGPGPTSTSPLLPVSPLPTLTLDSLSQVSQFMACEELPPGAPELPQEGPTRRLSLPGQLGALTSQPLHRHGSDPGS
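Also: peak tail current of the secondary pulse compared with the same well before compound.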

First: O=[N+]([O-])c1ccc(N=Nc2ccc(O)cc2O)cc1
Second: Cc1oc2c(O)c(O)ccc2c(=O)c1-c1ccc(Cl)cc1
The “hERG current change (%, negative = inhibition) at 10uM” value of the first is higher: 28.4% for the first, -11.3% for the second.

Compared with CCCCn1c(O)c(N=Nc2ccccn2)c2ccccc21, COc1ccccc1OCCCn1cc(C(=O)C2CC2)c2ccccc21 is lower in “hERG current change (%, negative = inhibition) at 10uM” value: 7.6% for the first, -2.64% for the second.

Compared with Cc1ccc(N(CC(=O)NCCc2ccccc2)C(=O)c2csnn2)cc1, O=C(CN(C(=O)c1csnn1)c1ccc(F)cc1)NCCc1ccccc1 is higher in “hERG current change (%, negative = inhibition) at 10uM” value: -15.4% for the first, 7.95% for the second.

First: CC(C)c1ccc(N(CC(=O)NCCc2ccccc2)C(=O)c2csnn2)cc1
Second: O=C(CN(C(=O)c1csnn1)c1ccc(Cl)cc1)NCCc1ccccc1
The “hERG current change (%, negative = inhibition) at 10uM” value of the first is lower: -60% for the first, -5.16% for the second.

Going from CC(=O)c1ccc(N(CC(=O)NCCc2ccccc2)C(=O)c2csnn2)cc1 to O=C(CN(C(=O)c1csnn1)c1ccccc1)NCCc1ccccc1, the “hERG current change (%, negative = inhibition) at 10uM” value rises from -52.4% to -15%.

First: Cc1ccc(Cc2nnc(SCC(=O)Nc3c(C)cccc3C)[nH]c2=O)cc1
Second: Cc1ccc(S(=O)(=O)Nc2ccc(S(=O)(=O)Nc3cc(C)nc(C)n3)cc2)cc1
The “hERG current change (%, negative = inhibition) at 10uM” value of the first is lower: -9.17% for the first, 23.3% for the second.

Going from CCOC(=O)c1c(NC(=O)C2C3C=CC(C3)C2C(=O)O)sc2c1CC(C)CC2 (stereo not shown) to CCOC(=O)c1c(NC(=O)C2C3C=CC(C3)C2C(=O)O)sc2c1CCC(C)C2 (stereo not shown), the “hERG current change (%, negative = inhibition) at 10uM” value falls from 19.6% to -6.93%.

First: CCCOC(=O)c1c(NC(=O)C2C3C=CC(C3)C2C(=O)O)sc2c1CCC(C)C2 (stereo not shown)
Second: CC1CCC(C(C)C)C(OC(=O)COC(=O)c2ccc(=O)[nH]c2)C1 (stereo not shown)
The “hERG current change (%, negative = inhibition) at 10uM” value of the first is lower: -59.3% for the first, -8.28% for the second.

Compared with O=C(O)c1cc2c(cn1)[nH]c1ccccc12, NC(=O)c1cccnc1Oc1ccccc1 is lower in “hERG current change (%, negative = inhibition) at 10uM” value: 10.9% for the first, -30.8% for the second.

Compared with CC1CCC(C(C)C)C(OC(=O)CSc2n[nH]c(=O)[nH]c2=O)C1 (stereo not shown), Cc1nnc(SCC(=O)OC2CC(C)CCC2C(C)C)[nH]c1=O (stereo not shown) is higher in “hERG current change (%, negative = inhibition) at 10uM” value: -19.9% for the first, 11.1% for the second.

Compared with CC1CCC(C(C)C)C(OC(=O)COC(=O)c2ccc(N)cc2)C1 (stereo not shown), CC1CCC(C(C)C)C(OC(=O)COC(=O)c2cccn2C)C1 (stereo not shown) is higher in “hERG current change (%, negative = inhibition) at 10uM” value: 6.47% for the first, 16.1% for the second.

First: CC1CCC(C(C)C)C(OC(=O)C[n+]2cccc(C(N)=O)c2)C1.[Cl-] (stereo not shown)
Second: CC1CCC(C(C)C)C(OC(=O)CSc2nnc(N)s2)C1 (stereo not shown)
The “hERG current change (%, negative = inhibition) at 10uM” value of the first is higher: 7.66% for the first, 3.01% for the second.

Compared with CC1CCC(C(C)C)C(OC(=O)Cn2c(-c3ccc(Cl)cc3)[n+](C)c3ccccc32)C1.[Cl-] (stereo not shown), CC1CCC(C(C)C)C(OC(=O)Cn2c(-c3ccc(F)cc3)[n+](C)c3ccccc32)C1.[Cl-] (stereo not shown) is higher in “hERG current change (%, negative = inhibition) at 10uM” value: -82.9% for the first, -76.3% for the second.

Going from CC1CCC(C(C)C)C(OC(=O)Cn2nnc3c(cnn3-c3ccccc3)c2=O)C1 (stereo not shown) to CC1CCC(C(C)C)C(OC(=O)Cn2c(-c3ccccc3)[n+](C)c3ccccc32)C1.[Cl-] (stereo not shown), the “hERG current change (%, negative = inhibition) at 10uM” value falls from 3.74% to -77.3%.

Compared with CC1CCC(C(C)C)C(OC(=O)Cn2c(-c3ccc(Br)cc3)[n+](C)c3ccccc32)C1.[Cl-] (stereo not shown), O=C(NCCS(=O)(=O)N1CCN(c2ccccc2F)CC1)c1ccc(Br)cc1 is higher in “hERG current change (%, negative = inhibition) at 10uM” value: -78.3% for the first, 4.45% for the second.

First: COc1cccc(-n2ccnc2SCC(=O)Nc2cc(C)on2)c1
Second: COc1cccc(C(=O)NN2C(=S)N(c3ccccc3)C(=O)C2CC(N)=O)c1 (stereo not shown)
The “hERG current change (%, negative = inhibition) at 10uM” value of the first is lower: 14.1% for the first, 16.2% for the second.

Going from O=C(N/N=C/c1ccc(OC(=O)c2cccs2)cc1)c1ccc(F)cc1 to O=C(COc1ccc2ccccc2c1)Nc1ccccc1C(=O)O, the “hERG current change (%, negative = inhibition) at 10uM” value rises from 10% to 26.6%.

Compared with O=C(c1cc(=O)[nH]c2ccc(Br)cc12)N1CCC2(CC1)OCCO2, O=C(Nc1ccc(C(=O)N2CCCCC2)cc1)c1ccccc1Br is lower in “hERG current change (%, negative = inhibition) at 10uM” value: 12.6% for the first, 8.24% for the second.

First: CCOC(=O)c1c(-c2ccccc2)csc1NC(=O)c1ccc(S(=O)(=O)N2CCOCC2)cc1
Second: CCCn1c(NC(=O)c2cccc(S(=O)(=O)N3CCCC3)c2)nc2ccccc21
The “hERG current change (%, negative = inhibition) at 10uM” value of the first is higher: 9.29% for the first, -28.8% for the second.

Compared with CCN(CC)c1cc(NCCO)c([N+](=O)[O-])c2nonc12, CCN(CC)c1ccc(SS(=O)(=O)O)cc1 is higher in “hERG current change (%, negative = inhibition) at 10uM” value: -25.1% for the first, 9.02% for the second.

First: COc1ccc(CCC(=O)NCCS(=O)(=O)N2CCN(c3ccccc3OC)CC2)cc1
Second: COc1ccc(CCC(=O)NCCS(=O)(=O)N2CCN(c3ccccc3F)CC2)cc1
The “hERG current change (%, negative = inhibition) at 10uM” value of the first is higher: -8.87% for the first, -63.2% for the second.

Compared with COc1ccc(CCC(=O)NCCS(=O)(=O)N2CCN(c3ccccc3)CC2)cc1, COc1ccc(CCC(=O)NCCS(=O)(=O)N2CCN(c3ccc(F)cc3)CC2)cc1 is lower in “hERG current change (%, negative = inhibition) at 10uM” value: -36.6% for the first, -58.8% for the second.

First: COc1ccc(CCC(=O)NCCS(=O)(=O)N2CCN(c3ccc(OC)cc3)CC2)cc1
Second: O=C(Cc1ccc(Cl)cc1)NCCS(=O)(=O)N1CCN(c2ccccc2F)CC1
The “hERG current change (%, negative = inhibition) at 10uM” value of the first is higher: 7.57% for the first, -10.6% for the second.

First: O=C(CCCc1ccccc1)NCCS(=O)(=O)N1CCN(c2ccccc2F)CC1
Second: O=C(NCCS(=O)(=O)N1CCN(c2ccccc2F)CC1)c1ccc(Cl)cc1
The “hERG current change (%, negative = inhibition) at 10uM” value of the first is higher: -18.5% for the first, -55.5% for the second.

Going from COC(=O)COc1ccc(C(C2C(=O)CC(C)(C)CC2=O)C2C(=O)CC(C)(C)CC2=O)cc1 to COc1cccc(NC(=O)C23CCC(C)(C(=O)O2)C3(C)C)c1 (stereo not shown), the “hERG current change (%, negative = inhibition) at 10uM” value falls from 15.8% to -5.46%.

First: COc1ccc([C@H]2CC(=O)C=C(c3ccc(F)cc3OCc3ccccc3)C2)cc1OC
Second: CCOc1ccccc1NC1=CC(=O)CC(c2ccccc2)C1 (stereo not shown)
The “hERG current change (%, negative = inhibition) at 10uM” value of the first is higher: 12.1% for the first, -16.9% for the second.

Compared with O=C(CN1CCN(S(=O)(=O)c2ccc(F)cc2)CC1)c1ccc(O)c(O)c1, O=C(CN1CCN(S(=O)(=O)c2ccc(Br)cc2)CC1)c1ccc(O)c(O)c1 is lower in “hERG current change (%, negative = inhibition) at 10uM” value: -34.9% for the first, -76.8% for the second.

Compared with COc1ccc(S(=O)(=O)N2CCN(CC(=O)c3ccc(O)c(O)c3)CC2)cc1, O=C(CN1CCN(S(=O)(=O)c2ccc(Cl)cc2)CC1)c1ccc(O)c(O)c1 is lower in “hERG current change (%, negative = inhibition) at 10uM” value: -45% for the first, -59.5% for the second.

First: CC(C)c1ccc(S(=O)(=O)N2CCN(CC(=O)c3ccc(O)c(O)c3)CC2)cc1
Second: O=C(CN1CCN(S(=O)(=O)c2cc(Cl)ccc2Cl)CC1)c1ccc(O)c(O)c1
The “hERG current change (%, negative = inhibition) at 10uM” value of the first is lower: -24.6% for the first, 26.3% for the second.

Compared with Cc1cccc(-c2nc3ccccc3c3nncn23)c1, Cc1ccc(C)c(C(=O)COC(=O)c2cc(Cl)nc3ccccc23)c1 is higher in “hERG current change (%, negative = inhibition) at 10uM” value: -12.1% for the first, 26.4% for the second.

Going from N#CCn1nnc(-c2ccc3c(c2)OCO3)n1 to O=C(Nc1ccc2c(c1)CCC2)Nc1ccc2c(c1)OCO2, the “hERG current change (%, negative = inhibition) at 10uM” value rises from -4.09% to 6.88%.

First: Cc1cc(C(=O)OCC(=O)Nc2cc(C(F)(F)F)ccc2N2CCOCC2)c(C)o1
Second: CC(=O)c1c(C)[nH]c(C(=O)OCC(=O)Nc2cc(C(F)(F)F)ccc2N2CCOCC2)c1C
The “hERG current change (%, negative = inhibition) at 10uM” value of the first is higher: -0.421% for the first, -56.1% for the second.

Compared with O=C(COC(=O)COc1ccc2ccccc2c1)Nc1cc(C(F)(F)F)ccc1N1CCOCC1, Cc1cc(OCC(=O)OCC(=O)Nc2cc(C(F)(F)F)ccc2N2CCOCC2)ccc1Cl is higher in “hERG current change (%, negative = inhibition) at 10uM” value: 7.69% for the first, 11.1% for the second.

Compared with Cc1ccccc1OCC(=O)OCC(=O)Nc1cc(C(F)(F)F)ccc1N1CCOCC1, N#Cc1ccc(OCC(=O)OCC(=O)Nc2cc(C(F)(F)F)ccc2N2CCOCC2)cc1 is lower in “hERG current change (%, negative = inhibition) at 10uM” value: 12.9% for the first, -57.7% for the second.

Compared with COc1ccc(NC(C)C(=O)Nc2cc(C(F)(F)F)ccc2N2CCOCC2)c(OC)c1 (stereo not shown), COc1cc(Cl)c(C)cc1NC(C)C(=O)Nc1cc(C(F)(F)F)ccc1N1CCOCC1 (stereo not shown) is higher in “hERG current change (%, negative = inhibition) at 10uM” value: -19.2% for the first, -2.59% for the second.

First: O=C(COC(=O)c1ccc(O)cc1)Nc1cc(C(F)(F)F)ccc1N1CCOCC1
Second: O=C(COC(=O)c1ccccc1NCCO)Nc1cc(C(F)(F)F)ccc1N1CCOCC1
The “hERG current change (%, negative = inhibition) at 10uM” value of the first is higher: -25% for the first, -60.2% for the second.

First: COc1ccc(NC(C)=O)cc1NC(C)C(=O)Nc1cc(C(F)(F)F)ccc1N1CCOCC1 (stereo not shown)
Second: CSc1ncccc1C(=O)OCC(=O)Nc1cc(C(F)(F)F)ccc1N1CCOCC1
The “hERG current change (%, negative = inhibition) at 10uM” value of the first is lower: -60.1% for the first, -20.2% for the second.

Going from NCCN=C1NS(=O)(=O)c2ccccc21 to O=C(NCc1ccccn1)c1ccc(=O)oc1, the “hERG current change (%, negative = inhibition) at 10uM” value rises from 0.316% to 1.42%.

Compared with CCOc1ccc(OCC(=O)Nc2ccc(S(=O)(=O)Nc3cc(C)nc(C)n3)cc2)cc1, Cc1cc(Cl)ccc1OCC(=O)Nn1c(C)ccc1C is lower in “hERG current change (%, negative = inhibition) at 10uM” value: 16.4% for the first, 3.73% for the second.

First: COc1cccc(-c2nc(N3CCCC3)c3ccccc3n2)c1O
Second: CCCC(=O)NC(=S)Nc1cccc(Cl)c1N1CCCCC1
The “hERG current change (%, negative = inhibition) at 10uM” value of the first is lower: -5.65% for the first, 14.1% for the second.

Going from Cc1ccc(C(=O)NCc2ccco2)cc1Br to C/C(=N\NC(=O)c1ccccc1O)C1C(=O)c2ccccc2C1=O, the “hERG current change (%, negative = inhibition) at 10uM” value rises from -11.5% to -0.25%.

Going from COc1ccc(OC)c(/C=C2\Oc3cc(OCC(=O)N4CC(O)C[C@H]4C(=O)O)ccc3C2=O)c1 (stereo partly shown) to C/C(=N\NC(=O)C1CC1)c1ccccc1O, the “hERG current change (%, negative = inhibition) at 10uM” value falls from 4.97% to 0.248%.

For C/C(=N\NC(=O)c1ccccc1O)C1CC1, the “hERG current change (%, negative = inhibition) at 10uM” value was -62.2%.
